RXFP1 antag = qHTS Assay for Antagonists of the Relaxin Receptor RXFP1. Relaxin receptor 1 (Homo sapiens), Q9HBX9. HEK293-RXFP1, relaxin-stimulated cAMP HTRF, 30 min; active compounds read low. activity change, negative = inhibition, % at 57.5 µM. 350,000 compounds, 0.59% hits;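 active means activity change of -60% or lower, but not beyond a set lower limit; inconclusive means change between -60% and -40%, or beyond the set limit; inactive means change above -40%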
Target sequence (Q9HBX9 whole entry, looked up): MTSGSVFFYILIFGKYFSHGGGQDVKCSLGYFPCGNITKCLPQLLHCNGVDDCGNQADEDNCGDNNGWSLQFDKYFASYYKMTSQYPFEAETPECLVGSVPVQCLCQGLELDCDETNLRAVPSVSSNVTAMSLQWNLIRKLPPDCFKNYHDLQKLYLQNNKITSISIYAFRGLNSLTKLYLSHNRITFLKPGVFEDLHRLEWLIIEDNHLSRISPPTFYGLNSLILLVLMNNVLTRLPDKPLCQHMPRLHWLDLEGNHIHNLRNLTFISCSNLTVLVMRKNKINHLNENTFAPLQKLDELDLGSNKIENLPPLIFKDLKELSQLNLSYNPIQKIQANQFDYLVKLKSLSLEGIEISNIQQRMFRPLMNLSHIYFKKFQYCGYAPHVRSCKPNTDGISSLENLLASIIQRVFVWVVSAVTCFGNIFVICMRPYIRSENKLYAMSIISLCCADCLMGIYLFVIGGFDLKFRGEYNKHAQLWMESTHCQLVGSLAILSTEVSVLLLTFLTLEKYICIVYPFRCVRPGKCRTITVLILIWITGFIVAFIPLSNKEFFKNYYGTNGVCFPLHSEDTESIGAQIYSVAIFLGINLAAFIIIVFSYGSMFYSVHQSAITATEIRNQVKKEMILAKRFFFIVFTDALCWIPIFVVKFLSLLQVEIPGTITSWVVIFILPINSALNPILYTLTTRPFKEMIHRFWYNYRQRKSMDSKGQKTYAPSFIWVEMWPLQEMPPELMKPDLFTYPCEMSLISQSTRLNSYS
gsp antagonist = qHTS for Antagonists of gsp, the Etiologic Mutation Responsible for Fibrous Dysplasia/McCune-Albright Syndrome: qHTS; gsp-mutant cells, cAMP HTRF, 30 min; Potency, µM (titrated, usually from 76.9 µM), most hits filed as inhibitors; 340,000 compounds, 0.4% hits; calls by dose curve; cell line not stated here;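 further: intracellular cAMP measured with PDE inhibitor Ro 20-1724 present during compound exposure; nearly all actives have a fitted effect of over 65% in size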
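G418-selected cells were plated in DMEM/10% FBS for 16-24 h at 37C, then treated with compounds plus the PDE inhibitor […] (300 uM solution added) for 30 min at 37C. Intracellular cAMP was measured by HTRF after 30 min lysis at room temperature.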
RXFP1 ag = qHTS Assay for Agonists of the Relaxin Receptor RXFP1 | 370,000 compounds, 0.3% hits | Potency, µM (top dose mostly 57.5 µM), hits mostly activators | AID 2676, 2010 | HEK293T-RXFP1 cAMP TR-FRET, 30 min; response scale: percent of porcine relaxin response, buffer zero; active means well fitted activation curve with a large enough effect; inconclusive means small, poorly fitted or top-dose-only effect; further: nearly all actives have a fitted effect of over 60% in size
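HEK293 cells stably expressing RXFP1, treated 30 min at 37C with compounds plus PDE4 inhibitor Ro 20174; cAMP measured by HTRF TR-FRET. Normalized to buffer and 29 nM porcine relaxin; EC50 by Hill fit.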
gsp ag = qHTS for Agonist of gsp, the Etiologic Mutation Responsible for Fibrous Dysplasia/McCune-Albright Syndrome: qHTS; gsp mutant cells, cAMP HTRF, 30 min; Potency, µM (doses to about 76.9 µM), most hits filed as activators; 340,000 compounds, 0.13% hits; AID 624287, 2012; active means well fitted activation curve with a large enough effect; inconclusive means small, poorly fitted or top-dose-only effect, or another doubt; inactive means no such curve, though single readings can be large or run the other way; cell line not stated here;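 further: phosphodiesterase inhibitor Ro 20-1724 added with compounds to block cAMP breakdown; nearly all actives have a fitted effect of over 60% in size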
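Cells stably selected in G418 were plated at 2000/well, grown 16-24 hr, then given compounds in DMSO with the PDE inhibitor […] (300 uM solution added) for 30 min at 37C; cAMP was read by HTRF.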
Each line names hits and unclear results; the compound was inactive in the other large screens. Hits are enriched below; roughly 0.9% of the tested compounds scored in any of these assays.

CCOC(=O)c1nnn2c1nc(SCC(C)=O)c1ccccc12	RXFP1 ag 16µM
C[C@H](N)C(=O)N[C@@H](C)C(=O)NC1[C@H]2CN(c3nc4c(cc3F)c(=O)c(C(=O)O)cn4-c3ccc(F)cc3F)C[C@@H]12 (some centres undefined)	none (no result: gsp antagonist, RXFP1 ag, gsp ag)
Cc1ccc(CCNS(=O)(=O)c2ccc3c(c2)CC(C)N3C(=O)C2CCC2)cc1 (centres undefined)	none (no result: gsp antagonist, gsp ag)
CC(=O)c1ccc(N2C(=O)N(Cc3ccccc3C#N)c3ccccc3S2(=O)=O)cc1	none (no result: RXFP1 antag, gsp antagonist, gsp ag)
O=C(N/N=C/c1ccc(OC(F)F)cc1)c1ccc(CSc2nc3ccccc3[nH]2)cc1	RXFP1 antag inconclusive, gsp antagonist 8.9µM
COCCNC(=O)c1cn(C)c2ccc(S(=O)(=O)N3CCCC3)cc2c1=O	gsp antagonist 50.1µM
Cc1c(C)c2c(c(C)c1O)CCC(C)(COc1ccc(CC3SC(=O)NC3=O)cc1)O2 (centres undefined)	RXFP1 antag -74.8 (no result: gsp antagonist, RXFP1 ag, gsp ag)
CS(=O)(=O)c1nc(-c2ccccc2)cc(C(F)(F)F)n1	RXFP1 antag -105.7
COc1ccc2cc(C(=O)NCc3ccc4c(c3)CCN4C(=O)c3ccc(F)cc3)[nH]c2c1	none (no result: gsp antagonist, gsp ag)
COc1ccc(N(CC(=O)Nc2ccc(F)c(F)c2)S(=O)(=O)c2c(C)n[nH]c2C)cc1	RXFP1 antag -86, gsp antagonist inconclusive
CC(C)NC(=O)/C(C#N)=C/c1ccc(N(C)C)o1	gsp antagonist 35µM
COc1ccc(-c2nc(-c3ccccc3)c(-c3ccc(O)cc3)[nH]2)cc1	RXFP1 antag -104.2 (no result: gsp antagonist, gsp ag)
O=C(C=Cc1cccc(Cl)c1)c1ccccc1	RXFP1 antag -61.6, gsp ag inconclusive (no result: RXFP1 ag)
C[C@H]1O[C@@H](O[C@H]2CC[C@@]3(C)[C@H](CC[C@@H]4[C@@H]3C[C@@H](O)[C@]3(C)[C@@H](C5=CC(=O)OC5)CC[C@]43O)C2)C[C@H](O)[C@@H]1O[C@H]1C[C@H](O)[C@H](O[C@H]2C[C@H](O)[C@H](O[C@@H]3O[C@H](CO)[C@@H](O)[C@H](O)[C@H]3O)[C@@H](C)O2)[C@@H](C)O1	none (no result: gsp antagonist, RXFP1 ag, gsp ag)
CCCS(=O)(=O)c1nc(S(=O)(=O)c2ccc(C)cc2)c(N2CCN(C)CC2)s1	RXFP1 ag inconclusive, gsp ag 3.2µM
CCCCS(=O)(=O)c1oc(-c2cccs2)nc1S(=O)(=O)c1ccc(F)cc1	RXFP1 antag -76.3 (no result: gsp antagonist, gsp ag)
COc1cccc(CN2CCN(Cc3cccn3-c3cccnc3)CC2CCO)c1 (centres undefined)	gsp antagonist 50.1µM
COCCNC(=S)N1CCN(c2nc(-c3ccc(F)cc3)cs2)CC1	gsp antagonist inconclusive
Cc1cc(N(C)Cc2ccccc2)n2nc(-c3ccc(C(C)(C)C)cc3)nc2n1	none (no result: RXFP1 antag, gsp antagonist, gsp ag)
COc1ccc(N2CC(NC(=O)c3cccs3)CC2=O)cc1 (centres undefined)	none (no result: gsp antagonist, gsp ag)
Cn1cc([N+](=O)[O-])cc1-c1nc2ccccc2n1C	none
COc1cc(C)cc2oc(=O)c(CC(=O)NCCc3ccc(Cl)cc3)c(C)c12	none (no result: gsp antagonist, gsp ag)
CC(C)Cc1cc(C(=O)Nc2sc3c(c2C#N)CCC3)no1	RXFP1 antag -66, gsp ag inconclusive
Cc1nc(SC(C)C(=O)NCC2CCCO2)c2cc(-c3ccccc3)sc2n1 (centres undefined)	RXFP1 antag -69
CCc1c(O)cc2n(c1=O)-c1ccc(Cl)cc1C2(C)C	gsp antagonist 45µM, gsp ag inconclusive
CCCN(C(=O)NCc1noc2ccc(C)cc12)c1ccc(Cl)c(Cl)c1	none (no result: gsp antagonist, gsp ag)
Cc1sc2ncnc(SCC(=O)N(C)C3CCS(=O)(=O)C3)c2c1C (centres undefined)	RXFP1 ag inconclusive
CC1=NN(c2ccccc2)C(=O)/C1=C/C=C/c1ccc(N(C)C)cc1	gsp antagonist 35.5µM
CCCCC/C=C/C/C=C/CCCCCCCC(=O)NC(C)c1ccccc1 (centres undefined)	none (no result: gsp antagonist, RXFP1 ag, gsp ag)
Cc1cccc(OCC(=O)N(Cc2ccc(N(C)C)cc2)Cc2ccco2)c1C	none (no result: gsp antagonist, gsp ag)
CC(C)Cc1cc(C(=O)Nc2sc3c(c2C#N)CCCC3)no1	gsp antagonist inconclusive
Cc1cc(C)c(C#N)c(SCC(=O)Nc2ccc(S(=O)(=O)Nc3onc(C)c3C)cc2)n1	gsp ag 18µM (no result: RXFP1 antag)
COc1cc2nc(Nc3ccc(C)c(Cl)c3)nc(N)c2cc1OC	none
O=C(Cc1ccccc1)Nc1c(C(=O)N2CCN(c3ccc(F)cc3)CC2)oc2ccccc12	none (no result: RXFP1 antag, gsp antagonist, gsp ag)
O=C(O)c1c(-c2ccccc2)c2oc3ccccc3c2[nH]c1=O	gsp ag 40µM
CCN(CC)CCN	none (no result: gsp antagonist, RXFP1 ag, gsp ag)
CCOC(=O)c1cnc(-n2nc(C)cc2C)nc1Nc1ccc(O)cc1	gsp antagonist 11µM
CCOC(=O)c1sc(=NC(=O)c2ccc(Cl)s2)n(C)c1C	none
Cc1c(C#N)c2ncn(Cc3ccccn3)c(=O)c2n1-c1ccccc1	gsp antagonist 28µM
COc1cc(/C=C(\C#N)c2nc3ccccc3s2)cc([N+](=O)[O-])c1O	gsp antagonist inconclusive
CCCNC(=O)CSc1cn(CC(=O)N2CCCCCC2)c2ccccc12	none (no result: gsp antagonist, gsp ag)
O=C(O)c1ccc(NC(=S)NC(=O)c2ccc(-c3ccccc3)cc2)cc1	RXFP1 antag inconclusive, gsp antagonist 20µM
Cc1ccccc1OCC(=O)Nc1ccc2nc(SCC(=O)N3CCCC3)sc2c1	RXFP1 antag -86 (no result: gsp antagonist, gsp ag)
CCCCN(CC)C(=O)Cn1cc2c(n1)-c1c(oc(C(=O)N3CCCC3)c1C)CC2	none (no result: gsp antagonist, gsp ag)
COc1ccc(NC(=O)CSc2nc(O)cc(=O)n2-c2ccc(OC)cc2)cc1	RXFP1 antag -78.1, gsp antagonist inconclusive, gsp ag inconclusive
Cc1ccc(S(=O)(=O)N(C)CC(=O)Nc2cc(C)ccn2)cc1	RXFP1 antag -83
CC(C)(C)c1nc(SCC(=O)c2ccccc2)c2ccccc2n1	RXFP1 antag -67
O=C(Cc1ccc(S(=O)(=O)N2CCOCC2)s1)Nc1nc2c(s1)CCCC2	gsp antagonist 7.9µM
COc1ccc(Br)cc1CC1C(=O)Nc2ccccc21 (centres undefined)	RXFP1 antag -69 (no result: gsp antagonist, gsp ag)
CCCC(=O)Nc1ccc(O)c(C(C)=O)c1	none (no result: gsp antagonist, RXFP1 ag, gsp ag)
N#Cc1ccccc1CSc1nnc(-c2ccc(Br)cc2)o1	none (no result: RXFP1 antag, gsp antagonist, gsp ag)
COc1ccc(Cl)cc1NC(=O)CN(C)S(=O)(=O)c1ccc2c(c1)CCCN2C(C)=O	none (no result: gsp antagonist, gsp ag)
O=C(CCc1ccccc1)N1CCc2c([nH]c3ccccc23)C1c1ccc(F)cc1 (centres undefined)	none (no result: gsp antagonist, gsp ag)
COc1ccc(NC(=O)c2cccc(OC(F)F)c2)cc1Cl	none
COc1ccc(S(=O)(=O)Nc2cccc(-c3ccc(N4CCCC4)nn3)c2)cc1F	none (no result: gsp antagonist, gsp ag)
OC[C@H]1O[C@@H](OCCc2ccc(O)cc2)[C@H](O)[C@@H](O)[C@H]1O	none (no result: gsp antagonist, RXFP1 ag, gsp ag)
COc1ccc(N(C(=O)c2snc(C(N)=O)c2N)C(C(=O)NCC2CCCO2)c2ccc(C)o2)cc1OC (centres undefined)	none
Cn1c(=O)c2[nH]c(CCCc3ccc([N+](=O)[O-])cc3)nc2n(C)c1=O	gsp ag 15.8µM (no result: RXFP1 ag)
COc1ccc(Cl)cc1NC(=O)c1ccc(CN2C(=O)CCn3nc(C)cc32)cc1	none (no result: gsp antagonist, gsp ag)
O=C(C1CCCCC1)N(Cc1cccnc1)c1nc2c(F)cc(F)cc2s1	RXFP1 antag -102 (no result: gsp antagonist, gsp ag)
N#Cc1ccc(Cl)cc1NC(=O)CNCc1cccs1	none
